Hit rate of the full screen: of about 16,000 compounds, about 4,000 (25%) were called active. Inconclusive results (about 26%) are left out. A selection follows. Unmarked numbers belong to inactive results. Calls follow the shape of the dose curve; as a rule, active = well fitted curve in the direction sought with a large enough effect; inconclusive = small, poorly fitted or top-dose-only effect, or effect the other way; inactive = no such curve, though single readings can be large or run the other way.
What follows are compounds tested against Cytochrome P450 2C9 (Homo sapiens) (UniProt P11712) (assay: Cytochrome panel assay with activity outcomes). Details: recombinant CYP, pro-luciferin dealkylation, luminescence, p450-cyp2c9; series mostly up to 57.1 µM.
Sequence of Cytochrome P450 2C9 (Homo sapiens) (P11712 whole entry, looked up): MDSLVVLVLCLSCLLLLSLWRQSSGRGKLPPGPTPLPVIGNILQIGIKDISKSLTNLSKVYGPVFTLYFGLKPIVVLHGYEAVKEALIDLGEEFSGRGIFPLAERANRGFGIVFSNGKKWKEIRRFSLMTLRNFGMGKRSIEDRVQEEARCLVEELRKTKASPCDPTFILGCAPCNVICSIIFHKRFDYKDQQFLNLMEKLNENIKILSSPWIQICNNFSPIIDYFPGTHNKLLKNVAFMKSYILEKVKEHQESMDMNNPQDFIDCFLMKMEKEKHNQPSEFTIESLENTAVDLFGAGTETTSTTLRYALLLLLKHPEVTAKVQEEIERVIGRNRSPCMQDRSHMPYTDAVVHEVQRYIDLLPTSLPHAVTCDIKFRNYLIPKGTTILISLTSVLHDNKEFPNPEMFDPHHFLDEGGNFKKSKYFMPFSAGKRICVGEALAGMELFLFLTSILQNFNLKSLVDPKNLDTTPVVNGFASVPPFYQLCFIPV
In the case of N#Cc1cccc(NC(=O)N2CCC3(CC2)CCN(C(=O)c2cccc(F)c2)CC3)c1, the AC50 was “inactive”. In the case of Cc1ccc(OCCCN2C(=O)C(=O)c3cccc(C)c32)cc1, the AC50 was 8.91 µM (active). CCCC[C@@H]1C[C@H]1C(NC(=O)c1cccs1)c1ccc(-c2ccccc2)cc1 (stereo not given in full) was tested, and the AC50 was 1.58 µM (active). With CS(=O)(=O)N1CCC2(CC1)CN(C(=O)Nc1ccccc1)C2 the AC50 was “inactive”. COc1ccccc1N1CCN(CCN2C(=O)c3ccccc3C(C)(C)C2=O)CC1 was tested, and the AC50 was “inactive”. For O=C(O)c1ccccc1OP(=O)(O)O, the AC50 was “inactive”. In the case of N#Cc1ccc(CN2CCCC3(CCN(S(=O)(=O)c4ccccc4)CC3)C2)cc1, the AC50 was 12.6 µM (active). With COc1cccc(-c2noc(-c3cccnc3)n2)c1 the AC50 was 15.8 µM (active). For CCCCN(CC)Cc1ccc(CNC(=O)Nc2ccc(OC)cc2OC)o1, the AC50 was “inactive”. With COCCNC(=O)CSc1nc2cc(OC)c(OC)cc2c(=O)n1Cc1ccco1 the AC50 was 2.24 µM (active). For CCCC[C@@H]1C[C@H]1C(NC(=O)c1ccco1)c1ccccc1 (stereo not given in full), the AC50 was 15.8 µM (active). In the case of Cc1nn(-c2ccccc2)c2c1C(c1ccc(O)c(O)c1)N1C(=N2)C(Nc2ccccc2)=Nc2ccccc21 (stereo not given), the AC50 was 1.26 µM (active). With c1ccc(-c2nnc(SCc3nc4ccccc4[nH]3)n2Cc2ccco2)cc1 the AC50 was 6.31 µM (active). For CC[C@H](NC(C)C)[C@H](O)c1ccc(O)c(O)c1, the AC50 was “inactive”. For CCC(=O)OCc1c(C(F)(F)F)nn(C)c1Sc1ccc(F)cc1, the AC50 was 10 µM (active). In the case of COc1ccc(-n2c(=O)c(-c3cccs3)nc3cnc(Nc4cccc(OC)c4)nc32)cc1, the AC50 was “inactive”. With O=C1c2cccnc2C(=O)N1Cc1ccc(F)cc1 the AC50 was “inactive”. COC(=O)c1[nH]c2ccc(Br)cc2c1NC(=O)CN1CCN(C2CCCCC2)CC1 was tested, and the AC50 was “inactive”. With FC(F)(F)c1cccc(-c2nc3nc(Cl)c(Cl)nc3[nH]2)c1 the AC50 was 3.98 µM (active). In the case of Cc1ccccc1NC(=S)NN1CCN(C)CC1, the AC50 was “inactive”. In the case of Cc1cc(CNC(=O)[C@@H]2C[C@H]2[C@@H](NP(=O)(c2ccccc2)c2ccccc2)c2ccccc2)nn1C, the AC50 was “inactive”. For CCCCNC(=O)C1CCN(Cc2ccccn2)CC1, the AC50 was “inactive”. CN(C)CC/C=C1\c2ccccc2Sc2ccc(Cl)cc21 was tested, and the AC50 was “inactive”. In the case of CCS(=O)(=O)N1CCCC(C(=O)NCCCOC(C)C)C1 (stereo not given), the AC50 was “inactive”. COc1ccc2c(c1OC)C(=O)OC2Nc1ncccc1C (stereo not given) was tested, and the AC50 was “inactive”. With COCCn1c(=O)cnc2cnc(Oc3ccc(OC)cc3)nc21 the AC50 was “inactive”. CNC(=O)c1c(I)c(C(=O)NCC(=O)Nc2c(I)c(C(=O)O)c(I)c(C(=O)NCCO)c2I)c(I)c(N(C)C(C)=O)c1I was tested, and the AC50 was “inactive”. In the case of CCOC(=O)c1cccc(NC(=O)COc2ccc([N+](=O)[O-])cc2)c1, the AC50 was 14.1 µM (active). With O=C(NCCc1ccc(Cl)cc1)c1ncn[nH]1 the AC50 was “inactive”. Compound COC(=O)[C@H](C)NC(=O)[C@@H](C)CO has an activity, negative = inhibition of 10.7% [at 11.4 µM]. In the case of C=CCC(C(=O)OC)(C(=O)OC)c1ccc([N+](=O)[O-])cn1, the AC50 was “inactive”. In the case of Clc1ccc(CC[C@H](Cn2ccnc2)Sc2c(Cl)cccc2Cl)cc1, the AC50 was 0.0126 µM (active). With CCC(C)Nc1nc(OCC(F)(F)F)nc(OCC(F)(F)F)n1 (stereo not given) the AC50 was “inactive”. With O=C(O)c1cc(S(=O)(=O)N2CCCCC2)ccc1F the AC50 was “inactive”. For Cc1ccc(C(=O)N/C(=C\c2ccc(Br)cc2)c2nc(=S)[nH][nH]2)cc1, the AC50 was 8.91 µM (active). COc1ccc(/C(O)=C2/C(=O)C(=O)N(CCN3CCOCC3)C2c2ccc(C)cc2)cc1 (stereo not given) was tested, and the AC50 was “inactive”. In the case of Cc1ccc(-n2c(O)c(/C=N/n3cnnc3)c3ccccc3c2=O)cc1, the AC50 was 0.794 µM (active). With CN1CCC[C@@H](CC2c3ccccc3Sc3ccccc32)C1 the activity, negative = inhibition was -1.06% [at 25.6 µM]. For NC(=O)CN1CCOCCOCCOCCOCCOCC1, the AC50 was “inactive”. In the case of CN(CCO)c1cc(Sc2nc3ccccc3s2)c2nonc2c1[N+](=O)[O-], the AC50 was 3.55 µM (active). With O=C(O)C1CCCN1C(=O)OCc1ccccc1 (stereo not given) the AC50 was “inactive”. In the case of Cc1cccc[n+]1CC(=O)Nc1ccc([N+](=O)[O-])cc1Cl, the AC50 was “inactive”. In the case of O=C(c1ccncc1)N1CCC2(CC1)CN(c1ccc(-c3ccccc3)cc1)C2, the AC50 was “inactive”. CC(C)(CO)N1CCN(C(=S)Nc2ccccc2)CC1 gave an activity, negative = inhibition of 10.3% [at 11.4 µM]. For COc1ccccc1C1(CC(=O)Nc2nccs2)CCOC(C(C)C)C1 (stereo not given), the AC50 was 10 µM (active). For CCOC(=O)c1nnc(-c2ccccc2)nc1NCc1ccccc1, the AC50 was 25.1 µM (active). Fc1cccc(CSc2ncnc3c2ncn3[C@H]2CCCS2)c1 showed an activity, negative = inhibition of 9.41% [at 11.4 µM]. With CCc1cc2c(NCCO)ncnc2s1 the AC50 was 1.58 µM (active). For O=c1ccc(Oc2nc(N3CCOCC3)nc(N3CCOCC3)n2)n[nH]1, the AC50 was “inactive”. C#CCCCO/N=C1/C[C@@H](O)[C@@H](O)[C@@H]2[C@@H]3C(=O)N([C@@H](C)c4ccccc4)C(=O)[C@H]3CC[C@H]12 gave an activity, negative = inhibition of -17.4% [at 11.4 µM]. In the case of C#CCCCCCCCCCCCCCCCC(=O)O, the AC50 was 12.6 µM (active). With COc1ccc2c(c1)c(CC(=O)O)c(C)n2C(=O)c1ccccc1 the AC50 was 10 µM (active). Cc1ccc(C(=O)C2=C(O)C(=O)N(CCCn3ccnc3)C2c2ccc(OC(C)C)cc2)o1 (stereo not given) was tested, and the AC50 was 11.2 µM (active). For CC1(C)CC(=O)C2=C(C1)Nc1cc3c(cc1C2c1ccc(F)cc1)OCO3 (stereo not given), the AC50 was 4.47 µM (active). With CCOC(=O)c1ccc(NC(=O)CC2NCCNC2=O)cc1 (stereo not given) the AC50 was “inactive”. For O=C(/C=C/c1ccccc1)N/C(=C/c1ccccc1)C(=O)Nc1ccccc1O, the AC50 was 4.47 µM (active). With Cn1c(=O)n(-c2cccc(Cl)c2)c(=O)c2c3c(sc21)COC(C)(C)C3 the AC50 was 15.8 µM (active). Cc1ccc(OCCNC(=O)c2cc(-n3cnnc3)ccc2Cl)cc1C was tested, and the AC50 was 11.2 µM (active). In the case of O=S(=O)(NCc1cccnc1)c1ccc(Cl)nc1, the AC50 was “inactive”. c1cc(CNCCCN2CCOCC2)ccn1 was tested, and the AC50 was “inactive”. For CCNc1ncc2ncc(=O)n(C[C@H]3CCCO3)c2n1, the AC50 was “inactive”. OC[C@@H]1O[C@@H](n2cnc3c(NC4CCCCC4)ncnc32)[C@@H](O)[C@H]1O was tested, and the AC50 was “inactive”. With COc1cc2nc(N(C)CCCNC(=O)[C@@H]3CCCO3)nc(N)c2cc1OC the AC50 was “inactive”. For O=C(Nc1cccc(F)c1)N1CCCC2(CCN(C(=O)c3ccncc3)CC2)C1, the AC50 was 0.0794 µM (active). With CN1CCN(c2ncc3ncc(=O)n(Cc4ccc(F)cc4)c3n2)CC1 the AC50 was “inactive”. N[C@@H](CCCP(=O)(O)O)C(=O)O was tested, and the AC50 was “inactive”. In the case of Cc1cc(C(=O)N/N=C/c2cccc(OC(=O)c3ccco3)c2)n[nH]1, the AC50 was 11.2 µM (active). In the case of CN(C)c1ncc2nc(-c3ccc(Cl)cc3)c(=O)n(C)c2n1, the AC50 was “inactive”. With O=C(O)[C@@H]1CS[C@@]2(CCCN(Cc3ccccc3)C2)N1 the activity, negative = inhibition was 15.9% [at 11.4 µM]. In the case of COc1ccccc1CCn1c(=O)c(-c2cccc(Cl)c2)nc2cncnc21, the AC50 was 1 µM (active). O=C(O)[C@@H]1[C@@H](C(=O)Nc2ncccn2)[C@@H]2C=C[C@@H]1O2 was tested, and the activity, negative = inhibition was 2.98% [at 11.4 µM]. In the case of CCOc1cc(CN2CCN(c3ccc(C(C)=O)cc3)CC2)ccc1OC, the AC50 was “inactive”. For COc1nc(Cl)nc(Cl)c1Cl (tested in a mixture with another compound), the activity, negative = inhibition was -7.53% [at 11.4 µM]. With COc1ccc(OC)c2[nH]c(=O)c(CCNS(=O)(=O)c3ccc(Cl)cc3)cc12 the AC50 was 2.24 µM (active). With CCOC(=O)N1CCC(NC(=O)C2CCN(S(=O)(=O)N3CCCC3)CC2)CC1 the AC50 was “inactive”. With N#C/C(=C\c1cc([N+](=O)[O-])c(N2CCCCC2)cc1N1CCCCC1)c1nn(-c2ccccc2)c(N)c1C#N the AC50 was 0.316 µM (active). For O=C(c1ccco1)N1CCN(C(=O)c2nn3cccnc3c2Cl)CC1, the AC50 was “inactive”. Cc1cc([N+](=O)[O-])nn1CC(=O)NNC(=S)Nc1ccc(F)cc1 was tested, and the AC50 was “inactive”. In the case of Cc1ccc(-c2ccc(/C=N\NC(=O)c3cc4c(ccc5ccccc54)o3)o2)cc1[N+](=O)[O-], the AC50 was “inactive”. CCOC(=O)c1c(C)nc2sc3c(=O)n(-c4ccc(OC)cc4)nnc3c2c1-c1ccc(OC)cc1 was tested, and the AC50 was 10 µM (active). With COc1ccc(NC(=O)N2CC3(CCN(S(C)(=O)=O)CC3)C2)cc1 the AC50 was “inactive”. CC1=C(C(=O)Nc2cccnc2)C(c2cccnc2)n2nc(-c3cccs3)nc2N1 (stereo not given) was tested, and the AC50 was 8.91 µM (active). For CSC1=C(C#N)C(c2ccccc2Cl)C2=C(N1)c1ccccc1C2=O (stereo not given), the AC50 was 1 µM (active). For Nc1nc(N)c2nn(-c3ccc(C(=O)O)cc3)nc2n1, the activity, negative = inhibition was 7.68% [at 11.4 µM]. With COc1ccc2[nH]cc(CCNc3nc(-c4ccccc4CN(C)C)nc4ccccc34)c2c1 the activity, negative = inhibition was 10.1% [at 2.29 µM]. COc1ccc(-c2cc(C(F)(F)F)nc(NCc3cccnc3)n2)cc1 was tested, and the AC50 was 5.62 µM (active). With COc1nc(/C(N)=N/O)nc(N2CCCCC2)n1 the AC50 was “inactive”. For C[C@@](N)(Cc1ccc(O)c(O)c1)C(=O)O, the AC50 was “inactive”. For Clc1ccc(C2=C3CCCCn4c(-c5ccccc5)c[n+](c43)C2)cc1, the AC50 was “inactive”. Cc1ccc(C(N)=Nc2ccccc2)cc1 gave an activity, negative = inhibition of 3.59% [at 11.4 µM]. In the case of COCCNC(=O)c1ccc2c(c1)nc(C)n2-c1cc(OC)c(OC)c(OC)c1, the AC50 was “inactive”. For C#CCCCO/N=C1/[C@H]2O[C@@H]2[C@@H](O)[C@H]2[C@H]1CCn1c(=O)n([C@@H](CC)c3ccccc3)c(=O)n12, the activity, negative = inhibition was 4.97% [at 11.4 µM]. In the case of COCCNC(=O)CCCCCn1c(=S)[nH]c2ccccc2c1=O, the AC50 was “inactive”. Nc1nc(N)c2[nH]cnc2n1 (tested in a mixture with another compound) gave an activity, negative = inhibition of -4.44% [at 11.4 µM]. In the case of CNc1ncncc1-c1ccccc1OC, the activity, negative = inhibition was 6.03% [at 2.29 µM].

— PubChem BioAssay AID1851 (National Center for Advancing Translational Sciences (NCATS), 2009)
% is scaled to controls: 0 for no effect and ±100 for the full control effect.
